For some assays here: Results with a measured potency or affinity are listed apart.
Experiments:
Set-up in all cases: scale not given: direction of the effect not stated beside the values
[1] = target: Protein translocase subunit SecA (Escherichia coli (strain K12)) (UniProt P10408); assay: Assay to Identify E. coli SecA ATPase Inhibitors; format: functional; conditions: 30 µM
[2] = target: T1, Ubiquitin-activating enzyme e1, putative (Leishmania donovani (strain BPK282A1)) (UniProt E9BSI1); assay: Leishmania donovani Ubiquitin Activating Enzyme (LdE1); format: functional; conditions: 30 µM
T1 sequence (whole entry): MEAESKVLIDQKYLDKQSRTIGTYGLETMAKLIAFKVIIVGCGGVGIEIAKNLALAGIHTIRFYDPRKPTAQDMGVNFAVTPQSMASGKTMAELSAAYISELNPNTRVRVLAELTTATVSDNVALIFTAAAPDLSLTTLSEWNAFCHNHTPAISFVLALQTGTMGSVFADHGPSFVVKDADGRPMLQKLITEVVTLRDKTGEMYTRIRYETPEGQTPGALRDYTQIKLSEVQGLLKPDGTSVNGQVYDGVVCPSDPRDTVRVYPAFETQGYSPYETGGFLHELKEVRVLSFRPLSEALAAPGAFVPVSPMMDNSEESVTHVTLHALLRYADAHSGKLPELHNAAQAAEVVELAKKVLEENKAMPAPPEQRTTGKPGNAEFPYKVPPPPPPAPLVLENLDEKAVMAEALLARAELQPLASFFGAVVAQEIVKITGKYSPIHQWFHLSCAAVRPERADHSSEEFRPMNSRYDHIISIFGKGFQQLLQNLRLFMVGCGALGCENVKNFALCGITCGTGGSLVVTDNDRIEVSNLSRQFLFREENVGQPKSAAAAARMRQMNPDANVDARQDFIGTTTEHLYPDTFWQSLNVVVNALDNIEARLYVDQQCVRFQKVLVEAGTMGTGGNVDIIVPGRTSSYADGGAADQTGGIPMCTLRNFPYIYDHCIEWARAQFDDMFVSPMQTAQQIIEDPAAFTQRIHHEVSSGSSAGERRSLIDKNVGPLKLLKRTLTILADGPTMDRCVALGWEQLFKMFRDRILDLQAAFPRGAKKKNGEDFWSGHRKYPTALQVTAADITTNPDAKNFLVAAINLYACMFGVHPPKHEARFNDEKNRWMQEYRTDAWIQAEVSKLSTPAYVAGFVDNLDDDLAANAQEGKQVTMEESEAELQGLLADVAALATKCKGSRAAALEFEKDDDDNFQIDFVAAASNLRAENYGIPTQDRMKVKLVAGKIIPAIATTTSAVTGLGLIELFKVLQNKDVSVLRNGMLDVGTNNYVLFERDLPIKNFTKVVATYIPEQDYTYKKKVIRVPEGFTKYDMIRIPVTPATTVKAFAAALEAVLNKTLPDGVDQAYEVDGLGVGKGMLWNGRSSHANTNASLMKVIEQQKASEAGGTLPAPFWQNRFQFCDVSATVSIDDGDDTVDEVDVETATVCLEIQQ

[3] = target: AMP-activated protein kinase, AMPK (Homo sapiens) (UniProt P54646+O43741+P54619+Q9UGJ0+Q9Y478+Q13131+Q9UGI9); assay: AMP-dependent Kinase enzyme assay. An in vitro enzyme assay that detects ADP turnover that is directly proportional to AMPK activity. This uses naive AMPK that is activated during the assay with MK-8722; format: functional; conditions: 30 µM
[4] = target: Sialic acid-binding Ig-like lectin 9 (Homo sapiens) (UniProt Q9Y336); assay: Hs-Siglec9 ALPHAscreen SOP 20170721; conditions: 10 µM
Trypanosoma cruzi = assay: Trypanosoma cruzi phosphomannomutase and mannose-1-phosphate guanylyltransferase assay; format: functional; conditions: 10 µM
[5] = target: T2, Arginase-2, mitochondrial (Homo sapiens) (UniProt P78540); assay: in vitro enzyme assay to detect the production of urea directly proportional to the activity of Arginase II; format: functional; conditions: 33.3 µM; further: in the data most compounds retested in dose-response had high values
T2 sequence (whole entry): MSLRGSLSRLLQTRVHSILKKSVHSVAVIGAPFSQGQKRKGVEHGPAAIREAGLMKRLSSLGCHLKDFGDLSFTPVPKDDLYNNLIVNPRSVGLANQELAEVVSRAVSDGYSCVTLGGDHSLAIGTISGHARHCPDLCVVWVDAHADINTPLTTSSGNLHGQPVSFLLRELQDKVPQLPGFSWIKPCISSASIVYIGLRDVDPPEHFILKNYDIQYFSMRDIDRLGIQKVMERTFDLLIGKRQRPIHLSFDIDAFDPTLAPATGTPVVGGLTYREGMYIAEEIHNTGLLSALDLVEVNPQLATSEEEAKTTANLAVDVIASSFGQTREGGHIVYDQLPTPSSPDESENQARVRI

[6] = target: T3, Proteasome subunit beta (Trypanosoma cruzi) (UniProt O96673); assay: Trypanosoma cruzi proteasome chymotrypsin-like activity (TcProtChymo) assay.; further: in the data most compounds retested in dose-response had high values; format: functional; conditions: 9.37 µM
T3 sequence (whole entry): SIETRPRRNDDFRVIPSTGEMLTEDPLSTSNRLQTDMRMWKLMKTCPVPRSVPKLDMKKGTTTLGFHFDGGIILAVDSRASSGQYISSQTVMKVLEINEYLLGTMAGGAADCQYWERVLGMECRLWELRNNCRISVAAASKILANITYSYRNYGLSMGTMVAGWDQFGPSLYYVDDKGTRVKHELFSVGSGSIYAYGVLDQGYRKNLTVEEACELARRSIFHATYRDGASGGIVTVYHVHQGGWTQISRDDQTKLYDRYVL

Homo sapiens = species: Homo sapiens; assay: To identify inhibition of the IFN signalling (Jak-Stat) pathway via expression of an eGFP reporter gene under the control of an IFN-stimulated response element (ISRE) containing MxA promoter.; format: functional; conditions: 30 µM
[7] = target: T4, Tyrosyl-tRNA synthetase, putative (Trypanosoma cruzi (strain CL Brener)) (UniProt Q4DSP6); assay: Trypanosoma cruzi tyrosyl tRNA synthetase (TcYRS) _High Tyrosine SOP; format: functional; conditions: 30 µM; further: in the data most compounds retested in dose-response had high values
T4 sequence (whole entry): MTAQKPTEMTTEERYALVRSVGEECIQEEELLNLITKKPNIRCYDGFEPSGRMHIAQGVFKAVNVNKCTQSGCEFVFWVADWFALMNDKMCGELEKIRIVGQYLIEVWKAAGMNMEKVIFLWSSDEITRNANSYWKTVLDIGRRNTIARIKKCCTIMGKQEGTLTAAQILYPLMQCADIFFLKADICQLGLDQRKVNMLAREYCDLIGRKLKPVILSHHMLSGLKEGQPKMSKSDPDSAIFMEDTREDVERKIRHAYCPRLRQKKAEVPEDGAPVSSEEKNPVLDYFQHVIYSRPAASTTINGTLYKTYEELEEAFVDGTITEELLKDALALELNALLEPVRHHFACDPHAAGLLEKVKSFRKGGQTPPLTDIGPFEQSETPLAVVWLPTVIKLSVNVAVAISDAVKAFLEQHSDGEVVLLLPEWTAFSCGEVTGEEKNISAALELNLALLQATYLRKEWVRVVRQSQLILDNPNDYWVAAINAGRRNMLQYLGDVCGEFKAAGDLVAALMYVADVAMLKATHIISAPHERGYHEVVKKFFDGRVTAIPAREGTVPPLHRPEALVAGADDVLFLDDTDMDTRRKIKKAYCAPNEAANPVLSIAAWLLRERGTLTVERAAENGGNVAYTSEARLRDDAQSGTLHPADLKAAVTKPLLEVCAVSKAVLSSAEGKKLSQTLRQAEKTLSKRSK

[8] = target: T4, Tyrosyl-tRNA synthetase, putative (Trypanosoma cruzi (strain CL Brener)); assay: Trypanosoma cruzi tyrosyl tRNA synthetase (TcYRS) SOP; format: functional; conditions: 30 µM
[9] = target: Chromo domain-containing protein 1 (Saccharomyces cerevisiae (strain ATCC 204508 / S288c) (Baker's yeast)) (UniProt P32657); assay: ScCHD-1 Enzyme Inhibition Assay; format: functional; conditions: 30 µM; further: in the data most compounds retested in dose-response had high values
Chain of Chromo domain-containing protein 1 (Saccharomyces cerevisiae (strain ATCC 204508 / S288c) (Baker's yeast)) (P32657 whole entry, the tested form may be a part): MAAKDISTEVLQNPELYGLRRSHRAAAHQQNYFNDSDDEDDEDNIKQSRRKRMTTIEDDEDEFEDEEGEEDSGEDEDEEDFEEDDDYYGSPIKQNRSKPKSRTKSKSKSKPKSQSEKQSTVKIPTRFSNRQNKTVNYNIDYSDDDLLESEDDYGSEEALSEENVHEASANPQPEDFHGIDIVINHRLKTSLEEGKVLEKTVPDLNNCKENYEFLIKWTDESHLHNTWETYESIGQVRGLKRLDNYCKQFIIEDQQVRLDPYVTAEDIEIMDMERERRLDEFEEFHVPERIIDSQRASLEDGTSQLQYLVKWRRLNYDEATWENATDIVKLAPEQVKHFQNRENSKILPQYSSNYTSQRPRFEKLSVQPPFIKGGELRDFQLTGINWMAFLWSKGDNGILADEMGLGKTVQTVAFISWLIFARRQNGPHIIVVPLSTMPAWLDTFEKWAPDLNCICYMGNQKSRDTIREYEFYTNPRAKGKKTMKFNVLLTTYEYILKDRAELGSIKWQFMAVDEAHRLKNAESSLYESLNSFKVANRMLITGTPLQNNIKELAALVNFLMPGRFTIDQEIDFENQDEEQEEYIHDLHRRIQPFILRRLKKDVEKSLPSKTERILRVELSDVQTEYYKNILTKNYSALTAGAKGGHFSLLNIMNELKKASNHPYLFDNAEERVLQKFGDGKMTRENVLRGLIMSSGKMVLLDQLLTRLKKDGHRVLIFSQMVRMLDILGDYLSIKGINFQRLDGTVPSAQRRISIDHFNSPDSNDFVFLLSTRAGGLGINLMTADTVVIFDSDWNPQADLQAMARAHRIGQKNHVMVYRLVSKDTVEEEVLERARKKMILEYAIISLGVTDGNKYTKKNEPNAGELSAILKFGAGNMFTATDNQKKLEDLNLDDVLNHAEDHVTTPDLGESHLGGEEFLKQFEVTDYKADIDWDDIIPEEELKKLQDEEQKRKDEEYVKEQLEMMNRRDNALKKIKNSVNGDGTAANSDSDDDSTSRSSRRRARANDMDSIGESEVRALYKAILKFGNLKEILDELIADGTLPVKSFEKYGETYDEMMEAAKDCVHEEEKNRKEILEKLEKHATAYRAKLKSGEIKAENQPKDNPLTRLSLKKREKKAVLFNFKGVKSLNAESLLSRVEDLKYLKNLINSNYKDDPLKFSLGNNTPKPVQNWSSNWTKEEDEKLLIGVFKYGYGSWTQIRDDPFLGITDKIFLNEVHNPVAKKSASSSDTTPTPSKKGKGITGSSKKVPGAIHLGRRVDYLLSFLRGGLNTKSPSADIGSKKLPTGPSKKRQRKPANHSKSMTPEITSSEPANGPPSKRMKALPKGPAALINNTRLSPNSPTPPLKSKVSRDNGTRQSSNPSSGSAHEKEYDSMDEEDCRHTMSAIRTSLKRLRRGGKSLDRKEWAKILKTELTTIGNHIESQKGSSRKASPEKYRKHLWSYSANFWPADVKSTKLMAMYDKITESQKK

Chain of Sialic acid-binding Ig-like lectin 9 (Homo sapiens) (Q9Y336 whole entry): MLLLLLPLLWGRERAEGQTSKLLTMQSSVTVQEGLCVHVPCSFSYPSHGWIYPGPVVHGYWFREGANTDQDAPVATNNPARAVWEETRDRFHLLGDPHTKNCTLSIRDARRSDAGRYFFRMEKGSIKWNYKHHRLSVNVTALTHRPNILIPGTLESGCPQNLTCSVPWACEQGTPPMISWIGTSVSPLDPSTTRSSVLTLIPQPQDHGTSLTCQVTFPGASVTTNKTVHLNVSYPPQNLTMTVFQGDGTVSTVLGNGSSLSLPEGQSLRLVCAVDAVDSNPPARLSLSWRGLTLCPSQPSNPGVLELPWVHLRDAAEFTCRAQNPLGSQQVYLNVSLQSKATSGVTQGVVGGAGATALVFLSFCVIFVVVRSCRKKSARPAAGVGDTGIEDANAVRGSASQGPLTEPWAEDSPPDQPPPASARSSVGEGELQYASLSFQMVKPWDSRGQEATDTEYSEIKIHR
Chain of Protein translocase subunit SecA (Escherichia coli (strain K12)) (P10408 whole entry): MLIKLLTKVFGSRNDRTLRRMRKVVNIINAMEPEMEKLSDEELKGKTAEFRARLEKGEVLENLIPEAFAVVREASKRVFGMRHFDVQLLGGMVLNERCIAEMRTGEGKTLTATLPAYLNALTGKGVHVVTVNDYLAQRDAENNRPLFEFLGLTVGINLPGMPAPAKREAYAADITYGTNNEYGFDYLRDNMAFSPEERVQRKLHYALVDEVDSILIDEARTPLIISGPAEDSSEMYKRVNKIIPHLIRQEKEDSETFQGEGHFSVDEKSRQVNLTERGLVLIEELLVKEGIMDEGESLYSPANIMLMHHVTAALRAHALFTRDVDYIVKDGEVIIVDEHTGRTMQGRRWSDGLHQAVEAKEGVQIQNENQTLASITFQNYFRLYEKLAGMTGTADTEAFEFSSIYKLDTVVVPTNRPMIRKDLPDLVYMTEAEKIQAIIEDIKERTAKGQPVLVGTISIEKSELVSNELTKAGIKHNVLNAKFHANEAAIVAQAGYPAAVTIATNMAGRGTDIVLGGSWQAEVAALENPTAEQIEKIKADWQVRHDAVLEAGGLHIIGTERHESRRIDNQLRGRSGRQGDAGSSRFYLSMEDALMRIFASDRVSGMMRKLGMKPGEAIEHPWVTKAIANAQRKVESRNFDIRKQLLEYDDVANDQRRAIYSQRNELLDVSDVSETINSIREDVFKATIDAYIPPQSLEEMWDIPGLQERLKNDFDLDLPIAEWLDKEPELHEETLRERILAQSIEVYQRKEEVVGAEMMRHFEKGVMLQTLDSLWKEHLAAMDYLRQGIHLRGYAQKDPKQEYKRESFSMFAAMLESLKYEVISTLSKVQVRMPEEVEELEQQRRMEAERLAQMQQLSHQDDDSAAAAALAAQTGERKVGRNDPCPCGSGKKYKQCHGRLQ

Structure (SMILES) | Percent Effect [1] [%] | Percent Effect [2] [%] | Percent Effect [3] [%] | Percent Effect [4] [%] | Percent Effect (Trypanosoma cruzi) [%] | Percent Effect [5] [%] | Percent Effect [6] [%] | Percent Effect (Homo sapiens) [%] | Percent Effect [7] [%] | Percent Effect [8] [%] | Percent Effect [9] [%]
CN(C)C(=O)C1CCCN1CCCNC(=O)c1ccccc1F (configuration not stated) | -2.29 | 8.22 | -4.32 | 2.43 | -0.783 | 0.909 | 15.6 | 12.8 | 5.38 | 12.5 | -3.39
COc1ccnc(C(=O)N2CCCC(c3noc(C)n3)C2)c1 (configuration not stated) | -0.16 | -7.59 | 1.48 | 5.56 | -0.85 | 0.76 | 3.03 | -3.33 | -2.46 | -1.27 | -3.23
CCc1ccc(CN2CCC3(CC2)CNC(=O)CO3)o1 | -2.61 | 2.7 | 1.59 | -0.0986 | 1.76 | 1.25 | 1.77 | -14.2 | 2.97 | -3.66 | -0.389
O=C(CCc1ccccc1)N1CCn2cc(CN3CCCC3)nc2C1 | 0.2 | 5.2 | -2.41 | 2.78 | -1.08 | -3.23 | 11.8 | 7.71 | 12.7 | 16.7 | -2.74
CC(=O)NC(C)c1ccc(OCC2CC2)c(F)c1 (configuration not stated) | -2.63 | 5.26 | -0.202 | 5 | 3.21 | -9.47 | 4.7 | 7.74 | 4.25 | 7.79 | -7.19
CN(C)CCO[C@@H]1CC[C@H]2[C@H]1OCCN2C(=O)CCc1ccccc1 | -1.21 | 2.67 | -7.4 | -1.11 | -2.7 | -57.5 | 0.171 | -1.39 | 0 | 2.5 | -6.72
Cc1nc(C)n(C2CCCN(C(=O)c3ccc(F)cc3F)C2)n1 (configuration not stated) | -3.45 | 0 | 0.572 | -0.68 | 2.73 | 24.6 | 11.2 | -8.13 | 9.9 | 18.3 | -7.11
CC(C)(C)c1ncc2c(n1)CN(C(=O)c1ccc(-c3nc[nH]n3)cc1)C2 | -4.17 | 19.2 | -3.06 | 7.66 | 4.37 | 1.2 | 6.76 | -4.4 | 7.29 | 21 | -8.9
O=C1CCCCN1c1cccc(CNC2CCCC2)c1 | -1.28 | 0 | 5.47 | 3.26 | 2.06 | 2.74 | 8.49 | -9.59 | 2.86 | 7.06 | -7.72
CCN1CC(C(=O)NCc2ccnc(-n3ccnc3C)c2)CC1=O (configuration not stated) | -2.69 | 0 | -12.9 | -7.63 | 0 | -3.18 | 3.02 | 20.3 | -1.07 | -2.5 | -4.95
COCC(=O)N1Cc2cnc(Cc3ccc(OC)cc3)nc2C1 | -5.39 | 5.48 | -2.68 | -3.21 | 0.392 | 3.64 | 10.3 | 1.33 | 8.6 | 15 | -4.76
O=C(NCN1CCc2ccccc2C1)c1cnccn1 | -0.536 | 2.7 | -2.81 | -3.19 | -7.33 | 2.73 | 10.4 | 0.709 | 1.07 | 6.17 | -6.84
Cc1nn(C)c(C)c1C1CCCN1Cc1nc(C)c2ccccc2n1 (configuration not stated) | -3.55 | 3.8 | 1.88 | -0.0747 | 1.74 | 1.94 | 2.06 | -6.74 | 20.8 | 25.3 | -22.5
N#CCCN(CCC#N)C(=O)CN1CCCC1Cc1cccc(F)c1 (configuration not stated) | -3.46 | 0 | -6.01 | -7.53 | 3.32 | 1.25 | 24.6 | -17.1 | 7.92 | 8.54 | 0.083
COCCOc1ncccc1C(=O)Nc1ccc(-n2cncn2)c(F)c1 | -2.86 | 10.5 | 0.415 | 9.57 | 0 | 0 | 17.5 | -26.4 | 7.35 | 12.2 | -9.99
O=C(NCCn1ccc(-c2ccncc2)n1)c1ccncc1 | -1.85 | 5.48 | -0.372 | 8.72 | 1.57 | -0.455 | 9.58 | 2.43 | 2.15 | 2.5 | -2.37
CNS(=O)(=O)c1cc(C(=O)NC2CCOc3ccccc32)cc(C)c1C (configuration not stated) | -6.38 | -2.63 | 13.9 | -3.37 | -3.41 | -4.73 | 8.53 | -0.414 | 4.25 | 7.79 | 7.83
Cc1noc(C(C)C)c1C(=O)NCC(c1ccsc1)N(C)C (configuration not stated) | -1.69 | 15.2 | 2.11 | -4.7 | -5.19 | -1.52 | 13.3 | 32.5 | 1.48 | 11.4 | -5.47
CCCS(=O)(=O)N1CCC2(CC1)CN(c1ccccn1)CCO2 | -4.44 | 4 | -4.84 | -5.06 | -11 | -11.8 | 11.8 | -5.14 | 0 | -2.56 | -7.42
Cc1nc(C2(O)CCCNCC2)sc1CCOc1ccc(Cl)cc1 (configuration not stated) | -4.62 | 6.76 | 17.1 | 1.33 | -3.56 | -2.09 | 6.4 | 33.8 | 4.3 | 11.7 | -12.8
Cc1ccc(-c2nc(CN3CCOC(Cn4cccn4)C3)cs2)o1 (configuration not stated) | 0.91 | 2.7 | -3.73 | 5.65 | 7.14 | 0.476 | 12.4 | 4.23 | 2.65 | 9.76 | 0.401
CCS(=O)(=O)NC(C(=O)NC)c1ccc(F)c(F)c1 (configuration not stated) | -1.19 | 2.7 | -9.93 | 0.659 | 0.195 | 2.92 | 10.7 | -11.3 | 9.9 | 20.7 | -7.3

From ChEMBL document CHEMBL3988442, “University of Dundee, Small-Polar-MMV Screening Library” (2021)
